Where “and” joins values, the source holds several entries; their conditions need not be identical. Identical values can stand only once. Inconclusive results are not listed. The source holds several records for some structures; these can differ, active in one and inactive in another. Calls of active or inactive are those of the source. How the source made its calls, unless noted: active means hit-call score of the fitted dose curve at least 0.9, where 1 is the maximum; inactive means score below 0.9.
What was measured:
[1] = CCTE_Mundy_HCI_Cortical_Synap_Neur_Matur_NeuriteSpotCountPerNeuron: CCTE's Synaptogenesis and Neurite Maturation Assay in rat cortical cells for Neurite Spot Count per Neuron Count, Mundy Lab (AID 2284215)
Procedure, shortened: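 Synapse density is scored as synaptophysin spots along neurites per neuron in fixed rat cortical neurons, measured at DIV 12 after chemical dosing at DIV 7. DMSO is the negative control and activity baseline.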

[2] = TAMU_PeakParms_SingleDonor1434_Chronotropy: Texas A&M University (TAMU) 1.5-hr Human Induced Pluripotent Stem Cell (iPSC)-derived Cardiomyocytes Calcium (Ca+2) Flux Assay for Cardiotoxicity: Chronotropy (changes in peak frequency) (AID 2284217); conditions: actives raise or lower the signal
Procedure, shortened: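 iPSC-derived cardiomyocytes (single donor 1434) dosed at 0.2, 1, 10 and 100 uM in 0.5% DMSO for 1.5 h at 37C; Ca2+ dye fluorescence gave average beat frequency. Zero-beat points removed; bidirectional fit versus DMSO, POD as EC05.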

[3] = CCTE_Mundy_HCI_Cortical_Synap_Neur_Matur_SynapseCount: CCTE's Synaptogenesis and Neurite Maturation Assay in rat cortical cells for Synapse Count, Mundy Lab (AID 2284218)
Procedure, shortened: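 Synapse count per neuron is measured in rat cortical neurons exposed to chemicals between DIV 7 and DIV 12, with glial growth arrested by AraC at DIV 5. Synaptophysin and MAP2 staining is imaged automatically; activity is fitted relative to DMSO.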

[4] = CCTE_Mundy_HCI_hN2_NOG_NeuriteCount: CCTE's Neurite Outgrowth Assay in human hN2 cells for Neurite Count, Mundy Lab (AID 2284219; active means hit-call score of the fitted dose curve at least 0.9, where 1 is the maximum)
Procedure, shortened: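 In this morphology assay, hNP1-derived neurons received test chemical 2 h post-plating and were fixed two days later in warm paraformaldehyde/sucrose containing Hoechst 33342. Neurites, labelled by rabbit anti-βIII-tubulin (1:800) and Alexa Fluor-488 (1:500), were counted automatically.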

[5] = CCTE_Mundy_HCI_hN2_NOG_NeuriteLength: CCTE's Neurite Outgrowth Assay in human hN2 cells for Neurite Length, Mundy Lab (AID 2284220; active means hit-call score of the fitted dose curve at least 0.9, where 1 is the maximum)
Procedure, shortened: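 Read-out is neurite length from high-content imaging of βIII-tubulin/Alexa Fluor-488-labelled neurons, referenced to DMSO controls.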

[6] = CCTE_Mundy_HCI_Cortical_Synap_Neur_Matur_CellBodySpotCount: CCTE's Synaptogenesis and Neurite Maturation Assay in rat cortical cells for Cell Body Spot Count, Mundy Lab (AID 2284223)
Procedure, shortened: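 Synapse number at neuronal cell bodies was quantified as synaptophysin puncta per neuron in rat cortical cultures exposed from DIV 7 to DIV 12. Values were normalised to DMSO.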

[7] = CCTE_Mundy_HCI_hNP1_Pro_ResponderAvgInten: CCTE's Proliferation Assay in human neuroprogenitor cells, Mundy Lab (AID 2284224; active means hit-call score of the fitted dose curve at least 0.9, where 1 is the maximum;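 further: human neural progenitor cells hNP1 derived from WA09 embryonic stem cells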)
Procedure, shortened: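 Proliferation read as average intensity of BrdU-positive cells, imaged at 26.25 h post-dosing: chemical exposure started after 40–44 h culture, BrdU during final 4 h, paraformaldehyde fixation. Positive-direction fit relative to DMSO.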

[8] = TAMU_PeakParms_SingleDonor1434_QT: Texas A&M University (TAMU) 1.5-hr Human Induced Pluripotent Stem Cell (iPSC)-derived Cardiomyocytes Calcium (Ca+2) Flux Assay for Cardiotoxicity: QT (decay-rise ratio) (AID 2284235; active means hit-call score of the fitted dose curve at least 0.9, where 1 is the maximum)
Procedure, shortened: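 iPSC-derived cardiomyocytes (single donor 1434) dosed at 0.2, 1, 10, 100 uM final in 0.5% DMSO, 90 min at 37C. Ca2+ flux fluorescence decay/rise ratio; EC05 (5% increase versus DMSO) as POD, excluding beat-arrest and severe-notch data.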

[9] = BSK_BT_PBMCCytotoxicity: PBMC Cytotoxicity Assessment in the BioMAP Diversity Plus: BT Assay (AID 2284225); conditions: primary human B cells with PBMC;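 further: PBMC viability measured by Alamar Blue dye reduction fluorescence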
Procedure, shortened: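 75,000 cells/well; cpd 1 h → SEB + TSST-1 (20 ng/mL final each) → 90 h → Alamar Blue 6 h → fluor. 546/580 nm. DMSO = neg. control/baseline.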

[10] = read-out: Secreted IgG (sIgG), gene 3500; test: BSK_BT_sIgG: BioMAP Diversity Plus: BT Assay for Secreted IgG (sIgG) Biomarker Activity (AID 2284226); conditions: primary human B cells with PBMC
Procedure, shortened: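 Secreted IgG from a human primary B cell–PBMC co-culture was measured by ELISA 24 hours after dosing, with DMSO defining baseline activity.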

[11] = BSK_BT_Bcell_Proliferation: Viability Assessment in the BioMAP Diversity Plus: BT Assay for B cell Proliferation (AID 2284227); conditions: primary human B cells with PBMC
Procedure, shortened: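 Human B cells co-cultured with PBMC were dosed with test chemicals and relative cell number was quantified by SRB staining at 72 h. Cells were fixed in 10% TCA, stained with 0.1% SRB and read at 560 nm. Activity was fitted in the positive direction against DMSO.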

[12] = read-out: Interleukin 6 (IL6), IL6 (gene 3569); test: BSK_BT_xIL6: BioMAP Diversity Plus: BT Assay for Interleukin 6 (IL6) Biomarker Activity (AID 2284228); conditions: primary human B cells with PBMC
Procedure, shortened: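 Chemical added to human B cell/PBMC co-culture → 24 h → supernatant IL-6 by Luminex xMAP → fit vs DMSO baseline, upward direction.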

[13] = read-out: Interleukin 17A (IL17A), IL17A (gene 3605); test: BSK_BT_xIL17A: BioMAP Diversity Plus: BT Assay for Interleukin 17A (IL17A) Biomarker Activity (AID 2284229); conditions: primary human B cells with PBMC
Procedure, shortened: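 Chemicals were added to a human B cell and PBMC co-culture. After 24 h, secreted IL-17A was measured with Luminex xMAP. Curves were fitted in the positive direction, with DMSO wells as baseline.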

[14] = read-out: Tumor necrosis factor (Homo sapiens) (UniProt P01375); test: BSK_BT_xTNFa: BioMAP Diversity Plus: BT Assay for Tumor necrosis factor alpha (TNF-alpha) Biomarker Activity (AID 2284230); conditions: primary human B cells with PBMC
Procedure, shortened: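 B cells with PBMC in co-culture, dosed and sampled at 24 h; secreted TNF-alpha measured by Luminex xMAP bead assay. Activity fitted in the gain direction against DMSO as negative control and baseline.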

[15] = read-out: Vascular cell adhesion molecule 1 (VCAM1), VCAM1 (gene 7412); test: BSK_MyoF_VCAM1: BioMAP Diversity Plus: MyoF Assay for Vascular cell adhesion molecule 1 (VCAM1) Biomarker Activity (AID 2284231); conditions: primary human lung fibroblasts
Procedure, shortened: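 Steps: fibroblasts from human lung exposed to compound; biomarker quantified by ELISA at 24 h; values analysed for upward change over the DMSO baseline.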

[16] = CCTE_Mundy_HCI_hN2_NOG_NeuronCount: CCTE's Neurite Outgrowth Assay in human hN2 cells for Neuron Count, Mundy Lab (AID 2284221; active means hit-call score of the fitted dose curve at least 0.9, where 1 is the maximum)
Procedure, shortened: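 Read-out is the number of betaIII-tubulin-positive neurons imaged by automated high-content analysis, with DMSO as negative control.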

[17] = CCTE_Mundy_HCI_Cortical_Synap_Neur_Matur_NeuriteCount: CCTE's Synaptogenesis and Neurite Maturation Assay in rat cortical cells for Neurite Count, Mundy Lab (AID 2284222);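 further: exposure from day 7 to day 12 in vitro with readout at day 12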
Procedure, shortened: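 Rat primary cortical cells; AraC added at DIV 5, chemicals dosed with media change at DIV 7 through DIV 12. MAP2/synaptophysin/Hoechst immunostaining, high-content imaging of neurite number; fitted relative to DMSO.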

Measured: AC50

Sequence of Tumor necrosis factor (Homo sapiens) (P01375 whole entry, looked up): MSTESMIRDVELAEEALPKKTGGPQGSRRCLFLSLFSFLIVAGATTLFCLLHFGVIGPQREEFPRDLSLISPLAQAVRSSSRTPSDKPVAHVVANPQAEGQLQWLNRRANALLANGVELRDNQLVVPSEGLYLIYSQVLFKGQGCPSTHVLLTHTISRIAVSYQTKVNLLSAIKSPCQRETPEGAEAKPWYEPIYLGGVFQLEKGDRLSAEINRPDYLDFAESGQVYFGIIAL

CC(=O)Nc1ccc(O)cc1
inactive: [1] | [2] | [3] | [4] | [5] | [6] | [7] | [8]

O=C(O)C(F)(F)OC(F)(F)C(F)(F)OC(F)(F)C(F)(F)OC(F)(F)C(F)(F)C(F)(F)C(F)(F)F
inactive: [9] | [11]
active: [10] 42.5 µM and 34.9 µM | [12] 43.1 µM and 52.8 µM | [13] 41.8 µM and 51.3 µM | [14] 48.6 µM and 53.5 µM | [15] 12.5 µM and 12.3 µM

O=P(O)(O)CCC(F)(F)C(F)(F)C(F)(F)C(F)(F)C(F)(F)C(F)(F)C(F)(F)C(F)(F)F
inactive: [9] | [10] | [12] | [13] | [14] | [15]
active: [11] 30 µM and 53.9 µM | [14] 30 µM

C=CC(C)(CCC=C(C)C)OC(C)=O (stereo not given)
inactive: [9] | [10] | [11] | [12] | [13] | [14] | [15]

CN(Cc1cnc2nc(N)nc(N)c2n1)c1ccc(C(=O)N[C@@H](CCC(=O)O)C(=O)O)cc1
active: [10] 662 nM and 100 nM | [11] 855 nM and 43.4 nM
inactive: [1] | [3] | [4] | [5] | [16] | [17] | [6] | [9] | [12] | [13] | [14] | [15]

O=C(O)CCC(F)(F)C(F)(F)C(F)(F)C(F)(F)C(F)(F)F
active: [10] 30 µM | [11] 6.31 µM
inactive: [9] | [10] | [11] | [12] | [13] | [14] | [15]

CCCCCCCCCCCCCCCCCC[N+](C)(C)Cc1ccccc1
active: [9] 4.83 µM | [10] 0.66 µM | [11] 1.88 µM | [12] 6.37 µM | [13] 792 nM | [14] 3.16 µM | [15] 2.72 µM

OCC(F)(F)C(F)(F)C(F)(F)C(F)(F)C(F)(F)C(F)(F)C(F)(F)C(F)(F)C(F)(F)C(F)(F)C(F)(F)F
active: [9] 0.0655 µM | [11] 174 nM and 835 nM | [13] 55.4 nM
inactive: [7] | [9] | [10] | [12] | [13] | [14] | [15]

Oc1cc2ccccc2cc1O
inactive: [9] | [10] | [11] | [12] | [13] | [14] | [15]

O=P(O)(O)CCC(F)(F)C(F)(F)C(F)(F)C(F)(F)C(F)(F)C(F)(F)F
inactive: [9] | [10] | [11] | [12] | [13] | [14] | [15]
active: [9] 12.2 µM

Reference: PubChem BioAssay (EPA / NIEHS)
